From PubChem
BoNT-A LC inh2 = inhibitors of Botulinum neurotoxin A light chain protease; multiplex microsphere protease substrate cleavage, flow cytometry; inhibition, % at 10 µM; 360,000 compounds, 0.17% hits; AID 588499; also: plate controls were buffer without enzyme for full effect and enzyme alone for no effect
BoNT-F LC inh = inhibitors of Botulinum neurotoxin F light chain protease; 360,000 compounds, 0.22% hits; Multiplex microsphere protease cleavage assay, flow cytometry; inhibition, % at 10 µM; in the data active = inhibition above about 35%, passing the limit was not always enough; inconclusive = no clear call, values can overlap the other calls; also: plate controls were buffer without enzyme for full effect and enzyme alone for no effect
Anthrax LF prot = inhibitors of Bacillus anthracis lethal factor protease. 360,000 compounds, 0.12% hits. multiplex microsphere protease cleavage assay, LF. inhibition, % at 10 µM; also: plate controls were buffer without enzyme for full effect and enzyme alone for no effect
Autofluor counter = compound fluorescence in toxin protease inhibitor counterscreen | compound autofluorescence counterscreen, microsphere flow cytometry; active compounds read high | fluorescence intensity (test concentration not listed) | 360,000 compounds, 3.1% hits; in the data active = fluorescence intensity above about 16000; inconclusive = no clear call, values can overlap the other calls
* = called active by the depositor; ? = inconclusive. Sampled rows, rich in hits. Any-hit rate of the full collection: about 3.5%. Rule as the data show it, unless noted: active = inhibition above about 30%; inconclusive = no clear call, values can overlap the other calls; inactive = below that.

SMILES	BoNT-A LC inh2	BoNT-F LC inh	Anthrax LF prot	Autofluor counter
CC1CCN(C(=O)Cn2nnc(-c3ccccc3)n2)CC1	2	10	3	3754
C[C@H](CO)N1C[C@H](C)[C@@H](CN(C)C(=O)Nc2ccc(C(F)(F)F)cc2)Oc2c(NC(=O)CCC(F)(F)F)cccc2C1=O	-1	-5	-11	3601
CCn1c(=O)c(C(=O)NCc2ccccc2)c(O)c2ccccc21	-1	7	48*	3293
O=C(CCCN1C(=O)c2ccccc2C1=O)Nc1ccc(S(=O)(=O)N2CCOCC2)cc1	?	-7	-5	24200*
C[C@H]1Cn2cnc(C(=O)NCc3ccc(CNC(=O)OC(C)(C)C)cc3)c2C(=O)N1	0	0	4	3605
COc1ccc(CN(CC2CCCO2)S(=O)(=O)c2ccc(C(=O)O)cc2)cc1OC (configuration not stated)	-1	-2	0	23567*
CCCC(=O)OCC(=O)Nc1ccc2[nH]c(=O)[nH]c2c1	0	1	-6	4226
COc1ccc(OS(=O)(=O)c2ccc(N3C(=O)CCC3=O)cc2)cc1	0	-5	-17	3689
COc1ccccc1NC(=O)CSc1nnc(Cc2cccn2C)n1CCc1ccccc1	-4	-7	-3	24958*
Cc1ccccc1-n1nc2c(c1NC(=O)c1c(-c3ccccc3Cl)noc1C)CS(=O)(=O)C2	-2	-7	-10	16862*
CCn1c(SC(C)C(=O)Nc2ccc3c(c2)OCCO3)nnc1C1CC1 (configuration not stated)	3	2	0	8080
CCOC(=O)C1CCCN(CCC(C)c2ccccc2)C1 (configuration not stated)	6	8	0	21853*
CCCCNC(=O)c1ccc(S(=O)(=O)c2ccc(Cl)cc2)c(NC(C)=O)c1	6	8	2	21746*
C(=N\c1nc2ccccc2[nH]1)/c1cccs1	?	-2	-2	23619*
COc1cccc(S(=O)(=O)NCc2ccc(C(=O)NCc3ccco3)cc2)c1	-6	-6	1	25859*
C=CCOC(=O)C1CC=CCC1C(=O)Oc1ccc(F)cc1F (configuration not stated)	?	-3	-3	24043*
CC1CCCC(NC(=O)CCn2c(=O)oc3ccccc32)C1C (configuration not stated)	1	0	-4	22573*
CC(C)CCOc1ccc(C(=O)NNC(=O)CNC(=O)c2ccccc2F)cc1	-1	-11	-4	4538
COc1ccc(S(=O)(=O)NCCC(C)C)cc1C	1	0	-1	23019*
Cc1c(N=Cc2ccc(Br)s2)cccc1[N+](=O)[O-]	0	-2	0	23875*
CS(=O)(=O)N(CC(=O)NC1CCCC1)Cc1ccc(Cl)cc1	-3	0	0	17349*
Cc1ccc(OCC(=O)N2CCN(C3=NS(=O)(=O)c4ccccc43)CC2)cc1	0	-3	-2	20779*
Cc1ccsc1CN(C)C(=O)C(NC(=O)c1cccc(S(=O)(=O)N2CCOCC2)c1)C(C)C (configuration not stated)	2	2	-1	4883
Cc1ccc(-c2nnc3c4ccccc4c(C)nn23)cc1S(=O)(=O)N1CCN(C)CC1	?	2	-6	20956*
O=c1nc(N(c2ccccc2)c2ccccc2)[nH]c(=O)[nH]1	?	-3	-1	20223*
SMILES	BoNT-A LC inh2	BoNT-F LC inh	Anthrax LF prot	Autofluor counter
CSc1ccc(CN2CCC2(C)C(=O)Nc2cccc(Oc3ccccc3)c2)cc1 (configuration not stated)	0	-5	-1	3888
CCc1ccc(C(=O)CSc2nc3ccccc3c(=O)[nH]2)cc1	0	1	-6	21509*
CCCNC(=O)c1cc(C2CCCN(S(=O)(=O)c3cccs3)C2)on1 (configuration not stated)	0	12	5	3569
Nc1nc(NCc2ccccc2)nc(Nc2cccc(F)c2)c1[N+](=O)[O-]	1	0	-2	22824*
CSc1nnc(-c2cccs2)n1C	-1	-6	-1	4024
COCCC1CCCCN1C(=O)c1cc(COc2ccc(-n3cncn3)cc2)on1 (configuration not stated)	-170	-303	-44	35235*
COc1cc(CN2C[C@@H](CO)O[C@@H](n3cnc4c(NCc5ccc(F)cc5)ncnc43)C2)cc(OC)c1OC	0	2	1	2802
Cc1cc(C)c(C(O)c2ncc(-c3cccc(F)c3)[nH]2)c(C)c1 (configuration not stated)	0	-4	-2	2930
CCOC(=O)c1cccc(NC(=O)CSc2nc3ccccc3c(=O)n2CCOC)c1	?	-1	-2	22521*
Cc1ccccc1Nc1nc(N)nc(COC(=O)CCS(=O)(=O)c2ccccc2)n1	-1	-5	-2	24248*
CCCCN(C=O)c1c(CC)nc2c(OCc3cccc(Cl)c3)cccn12	0	8	-2	2890
Cc1sc2nc(C3CC3)nc(SCC(=O)N3CCc4ccccc4C3)c2c1C	?	-2	1	23515*
CCn1c(CCNC(=O)c2cccs2)nnc1SCC(=O)Nc1ccc(Cl)cc1	?	4	-4	22204*
CCOc1cc(OCC)cc(C(=O)N2CCC[C@H]2C(=O)N2CCC[C@H]2C(=O)NCc2ccccn2)c1	0	-6	4	5357
CCN(CC)C(=O)C1CC(c2ccc(OC)cc2)=NO1 (configuration not stated)	-1	-1	0	20968*
COc1ccc(NC(=O)c2[nH]c(C)c(C(C)=O)c2C)cc1	-2	-4	-3	4240
O=C(Nc1cccnc1)c1cc2c(ccc3ccccc32)o1	0	-2	-6	23266*
O=C(Nc1ccc2c(c1)OCCO2)c1ccccc1F	-1	-5	-2	4662
COC(=O)c1cc(OC)c(OC)cc1NC(=O)Nc1ccccc1OC	1	-1	-2	23051*
Nc1cc(N2CCCCC2)c(Cl)cc1[N+](=O)[O-]	?	6	-12	21335*
Cc1ccccc1NC(=O)C1CCC(C)(C(=O)O)C1(C)C (configuration not stated)	0	-3	-4	2348
Cn1c(-c2ccc(C=O)s2)nc2c3ccccc3c3ccccc3c21	79*	40*	48*	2883
COc1ccccc1C(=O)Nc1ccc(S(=O)(=O)N2CCCC2)cc1	?	-2	-4	16385*
CCn1c(CNC(=O)c2ccccc2F)nnc1SCC(=O)NC1CCCCC1	0	-3	-2	2241
COc1ccc(NC(=O)c2ccc(CN(c3cc(Cl)ccc3C)S(=O)(=O)c3ccccc3)cc2)cc1OC	-4	-11	-4	20845*
CC(=O)NS(=O)(=O)c1ccc(NC(=O)NC2CCCCC2)cc1	0	-4	-2	23046*
Cc1ccc(-n2c(Cc3cccs3)nnc2SCC(N)=O)cc1	?	0	-1	16452*
CCc1c(C)nc(N)nc1N1N=C1SC	-1	-1	3	5437
CC(C)(C)S(=O)N1Cc2cc(CO)ccc2[C@H]1CCO (some centres not stated)	0	-1	-7	2840
